Assay outcomes deposited in PubChem BioAssay by The Scripps Research Institute Molecular Screening Center.
CHO-K1 Ca PAM: M1 PAM counterscreen hit in parental CHO-K1 cells | ATP EC20, Fluo-8 calcium fluorescence; 0% at ATP EC20, 100% at ATP max | activation, % at 3 µM | 360,000 tested, 0.02% active;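 active = activation above the run cutoff, the mean activation of all test compounds plus 3 SD, cut at about 40% in these data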;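 note: peak over basal fluorescence ratio in a 140 s read after ATP addition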
M1 ag parental: nonselective activator or artifact in parental CHO-K1 cells | Fluo-8 calcium fluorescence; scaled to maximal ATP response, vehicle zero | 360,000 tested, 0.48% active | activation, % at 3 µM; in the data active = activation above about 15%;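 note: untransfected CHO-K1 host cells lacking M1 receptor as counterscreen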
CHO-K1 Ca antag: M1 antagonist counterscreen hit in parental CHO-K1 cells; ATP-induced calcium, Fluo-8 fluorescence; inhibition, % at 3 µM; 360,000 tested, 0.6% active; AID 602250;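 active = inhibition above a per-plate cutoff, the plate's mean sample inhibition plus 3 SD, cut at about 24% in these data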;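 note: 0% = DMSO plus EC80 ATP and 100% = DMSO alone without ATP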
M4 PAM: potentiates acetylcholine response at human M4 receptor. activation, % at 3 µM. AID 624126. 360,000 tested, 0.4% active. CHO-K1 hM4/Gqi5, Fluo-8 calcium fluorescence, ACh EC20; 0% = ACh EC20, 100% = maximal ACh;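 active = activation above its plate's cutoff, the mean activation of sample wells plus 3 SD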
Target sequence (P08173 whole entry, looked up): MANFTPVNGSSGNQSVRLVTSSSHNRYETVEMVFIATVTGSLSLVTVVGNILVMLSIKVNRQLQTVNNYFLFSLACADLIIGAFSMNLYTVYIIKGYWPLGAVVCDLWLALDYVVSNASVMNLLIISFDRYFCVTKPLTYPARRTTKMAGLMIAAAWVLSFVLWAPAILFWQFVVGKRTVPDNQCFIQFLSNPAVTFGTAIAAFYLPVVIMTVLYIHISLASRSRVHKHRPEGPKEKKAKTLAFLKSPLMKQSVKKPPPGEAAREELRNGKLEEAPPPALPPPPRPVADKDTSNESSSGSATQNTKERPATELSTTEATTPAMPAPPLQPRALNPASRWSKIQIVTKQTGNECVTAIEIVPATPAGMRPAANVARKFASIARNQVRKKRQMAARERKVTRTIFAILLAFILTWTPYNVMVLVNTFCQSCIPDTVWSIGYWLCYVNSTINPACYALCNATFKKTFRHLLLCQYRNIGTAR
M4 antag: CHRM4 antagonism in calcium assay | P08173 | CHO-hM4 cells, ACh EC80, Fluo-8 calcium fluorescence | inhibition, % at 3 µM | 360,000 tested, 0.73% active;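 active = inhibition above its plate's cutoff, the mean inhibition of sample wells plus 3 SD, cut at about 27% in these data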;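 note: 0% = acetylcholine EC80 with DMSO and 100% = DMSO without agonist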
CHRM4 agonist: CHRM4 agonism in calcium assay. CHO-K1 hM4/Gqi5, Fluo-8 calcium fluorescence; vehicle 0%, full acetylcholine response 100%. activation, % at 3 µM. 360,000 tested, 0.14% active;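 active = activation above the run mean over all test wells plus 3 SD, cut at about 32% in these data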;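 note: peak over basal fluorescence ratio per well then scaled between controls; 0% = DMSO wells and 100% = acetylcholine at EC100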
* marks the source's active call; other numbers are inactive results; ! = not active in a repeat. Hits are enriched below; roughly 2% of the tested compounds scored in any of these assays.

SMILES	CHO-K1 Ca PAM	M1 ag parental	CHO-K1 Ca antag	M4 PAM	M4 antag	CHRM4 agonist
CCc1ccc(NC(=O)c2cc(S(=O)(=O)N3CCCC3)c[nH]2)cc1	13	2	18	-4	-4	3
CCc1nnc(NC(=O)CCC(=O)NCc2ccccc2Cl)s1	4	1	-11	-1	-8	1
O=C(CCCN1CCN(c2ccccc2)CC1)c1ccc(F)cc1	15	1	-14	0	-19	2
O=C(NCc1cccnc1)c1ccc(S(=O)(=O)N2CCCCC2)cc1	19	3	-20	8	-7	4
COc1cccc(NC(=O)c2ccccc2-c2ccccc2)c1	11	0	-8	4	-10	1
Cc1ccc(NC(=O)COc2ccccc2C(N)=O)cc1S(=O)(=O)N1CCCCCC1	-22	15	27*	-9	9	24
CCN(CC)CCCN=Cc1c(-c2ccccc2)[nH]n(-c2nc3ccccc3s2)c1=O	12	1	-13	9	2	0
COc1cc(C(=O)NCCOc2cc(C)ccc2C(C)C)cc(OC)c1OC	-3	16*	23	-4	2	12
O=C(Nc1ccccc1N1CCOCC1)c1ccc(Cl)c(S(=O)(=O)NCc2ccco2)c1	8	17*	0	-6	-5	9
CCOc1cc(S(=O)(=O)NC2CCCCC2)ccc1F	10	24*	7	-5	-3	4
COc1cccc(Cn2cnc(-c3ccccc3OC)c2-c2cccnc2)c1	22	0	-4	1	3	1
NNC(=O)c1sccc1OCc1ccc(F)cc1	11	1	-3	-1	-4	2
CCC(C)Sc1cc(-c2nc3ccc(C)cn3c2NCc2ccccc2)ccc1OC (stereo not drawn)	-17	3	25*!	-13	72*	15
Cc1[nH]c(=O)sc1C(=O)NCc1ccc([N+](=O)[O-])cc1	-11	0	35*	-2	-3	1
COc1ccc(NC(=O)c2cc(C3CCCCN3S(C)(=O)=O)on2)c(C)c1 (stereo not drawn)	-17	1	28*	7	-9	1
COc1cc(C(=S)N2CCOCC2)cc(OC)c1OC(=O)c1ccc(F)cc1	11	1	-8	-9	-9	3
CCOC(=O)[C@]12CCCC=C1N(Cc1ccc(Cl)cc1Cl)C(=O)[C@H](CC(=O)N1CCSCC1)C2	23	2	-18	-1	9	-2
COc1ccc(NC(=O)CCc2nnc3ccc(NCc4ccco4)nn23)cc1	20	1	-14	39*	16	18
CC(=O)c1ccc2c(c1)N(CCCN1CCC(CCO)CC1)c1ccccc1S2	9	1	3	-4	-6	5
Cc1cc(C)c(S(=O)(=O)NCC(=O)O)cc1C	-9	0	3	0	2	1
O=C(NC1(C(F)(F)F)NC(=O)N(Cc2cccnc2)C1=O)c1ccc(F)cc1 (stereo not drawn)	10	0	-2	-1	2	0
O=C(CNC(=O)/C(=C\c1ccccc1)NC(=O)c1ccc(Br)cc1)OCc1ccccc1	-1	1	11	11	-2	0
C[C@@H]1CN([C@H](C)CO)C(=O)c2cc(NC(=O)Nc3ccc(C(F)(F)F)cc3)ccc2O[C@H]1CN(C)S(=O)(=O)c1cccs1	6	-1	-6	0	-1	1
CCN(CC(=O)NCCCN1CCOCC1)S(=O)(=O)c1ccc(Cl)cc1	8	0	-3	12	-11	1
CC(C)CC(=O)N1CCN(C(=O)c2cccc(F)c2)CC1	10	4	3	-2	11	1
SMILES	CHO-K1 Ca PAM	M1 ag parental	CHO-K1 Ca antag	M4 PAM	M4 antag	CHRM4 agonist
COc1ccc(C(=O)C2CCN(C(=O)Nc3ccc(C)cc3)CC2)cc1	-3	19*	4	5	-19	9
O=S(=O)(c1ccc(Cl)c(Cl)c1)c1snnc1-c1ccccc1	6	1	-12	-19	40*	-2
O=C(NC1(C(F)(F)F)N=C(c2ccccc2)NC1=O)c1ccccc1 (stereo not drawn)	-13	0	27*	-8	2	0
CC(C)C(NC(=O)OCc1ccccc1)C(=O)OCC(=O)N1CCCCC1 (stereo not drawn)	14	1	-11	0	-7	1
C=CCc1cccc(C=Nc2ccc(Br)cc2)c1O	3	0	-4	-5	5	1
COC(=O)Cn1c(O)c(N=NC(=O)CNC(=O)c2ccc3c(c2)OCCO3)c2ccccc21	17	1	-19	2	-1	3
O=C(CSc1ncnc2[nH]ncc12)Nc1nc(-c2ccc(F)c(F)c2)cs1	-2	15	18	-20	31*	20
